# Several values for one entry are separate records, joined by “and”; a condition that tells them apart may be missing. Equal entries are not always repeated. Some compounds were tested as several samples or in several runs, with calls that do not always agree. Activity calls are given as the source filed them. How the source made its calls: active means hit-call score of the fitted dose curve at least 0.9, where 1 is the maximum; inactive means score below 0.9.
# Legend:
# [1] = APR_HepG2_MitoticArrest_72hr: Apredica 72-hour HepG2 Assay for Mitotic Arrest (AID 2282918); settings: high-content imaging, actives raise or lower the signal
# Procedure, shortened: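 High-content imaging of fixed human HepG2 cells after 72 h compound exposure (0.39–200 uM, duplicates, 0.5% DMSO); mitotic arrest scored from phospho-histone H3 and nuclear Hoechst staining relative to DMSO.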
# [2] = APR_HepG2_MicrotubuleCSK_72hr: Apredica 72-hour HepG2 Assay for Microtubule CSK Stabilty (AID 2282919); settings: HepG2 microtubule cytoskeleton, high-content imaging, actives raise or lower the signal
# Procedure, shortened: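 HepG2 human liver cells were dosed for 72 h at ten concentrations from 0.39 to 200 uM in duplicate (0.5% v/v DMSO final). Fixed, permeabilized cells were immunostained for alpha-tubulin (Cy5) with a Hoechst counterstain and imaged at 20x.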
# [3] = APR_HepG2_P-H2AX_24hr: Apredica 24-hour HepG2 Assay for H2AX Phosphorylation (AID 2282920); settings: high-content imaging, actives raise or lower the signal
# Procedure, shortened: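 High-content imaging of phospho-histone H2A.x immunofluorescence, nuclei counterstained with Hoechst 33342, in fixed HepG2 cells. Compounds ran 0.39–200 uM in duplicate for 24 h, final DMSO 0.5%. Signal change fitted both directions against DMSO.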
# [4] = APR_HepG2_StressKinase_72hr: Apredica 72-hour HepG2 Assay for Stress Kinase (AID 2282921); settings: HepG2 stress kinase (phospho-c-Jun) imaging, actives raise or lower the signal
# Procedure, shortened: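 Fluorescence intensity of Cy3-tagged anti-phospho-c-Jun antibody, quantified per cell from Hoechst-defined nuclei across six images per well, served as the read-out following 72 h exposure (0.39–200 uM, 0.5% v/v DMSO).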
# [5] = APR_HepG2_StressKinase_24hr: Apredica 24-hour HepG2 Assay for Stress Kinase (AID 2282922); settings: HepG2 stress kinase (phospho-c-Jun) imaging, actives raise or lower the signal
# Procedure, shortened: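 HepG2 cells exposed 24 hr to compound at 0.39–200 uM (10 concentrations, duplicate), 0.5% v/v DMSO final. Fixed in 3.7% formaldehyde, permeabilized with Triton X-100, immunolabeled for phospho-c-Jun with Hoechst 33342; HCS fluorescence imaging, bidirectional fit versus DMSO.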
# [6] = APR_HepG2_MitoMass_72hr: Apredica 72-hour HepG2 Assay for Mitochondrial Mass (AID 2282924); settings: high-content imaging, actives raise or lower the signal;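 further: MitoTracker Red CMXRos stain intensity per cell imaged as mitochondrial mass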
# Procedure, shortened: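 HepG2 cells were exposed for 72 hr to compounds at 0.39–200 uM (ten concentrations, duplicate, 0.5% v/v DMSO final). Live cells were stained with 250 nM MitoTracker Red CMXRos for 30 min, then fixed in 3.7% formaldehyde and imaged by HCS fluorescence.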
# [7] = APR_HepG2_NuclearSize_72hr: Apredica 72-hour HepG2 Assay for Nuclear Size (AID 2282925); settings: high-content imaging, actives raise or lower the signal
# Procedure, shortened: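 HepG2 cells were exposed to compounds at ten concentrations from 0.39 to 200 uM (duplicate, 0.5% DMSO final) for 72 hr. After fixation in 3.7% formaldehyde, nuclei were stained with Hoechst 33342 (2 ug/mL) and imaged at 20x.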
# [8] = ATG_CRE_CIS: Attagene CIS-FACTORIAL HepG2 Assay for human cAMP Responsive Element (CRE) binding protein 3 (AID 2282926); settings: HepG2 CRE cis-reporter, Attagene multiplexed mRNA; actives raise or lower the signal
# Procedure, shortened: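 Multiplexed transcription-unit reporters transfected into HepG2; 24 h dosing; RT-PCR/capillary electrophoresis fluorescence read-out; bidirectional fit vs DMSO.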
# [9] = target: CCAAT/enhancer-binding protein beta (Homo sapiens) (UniProt P17676); assay: ATG_C_EBP_CIS: Attagene CIS-FACTORIAL HepG2 Assay for human CCAAT/Enhancer Binding Protein (C/EBP) beta (AID 2282927); settings: HepG2 Attagene cis-factorial transcription factor reporter; actives raise or lower the signal
# Chain of CCAAT/enhancer-binding protein beta (Homo sapiens) (P17676 whole entry, looked up): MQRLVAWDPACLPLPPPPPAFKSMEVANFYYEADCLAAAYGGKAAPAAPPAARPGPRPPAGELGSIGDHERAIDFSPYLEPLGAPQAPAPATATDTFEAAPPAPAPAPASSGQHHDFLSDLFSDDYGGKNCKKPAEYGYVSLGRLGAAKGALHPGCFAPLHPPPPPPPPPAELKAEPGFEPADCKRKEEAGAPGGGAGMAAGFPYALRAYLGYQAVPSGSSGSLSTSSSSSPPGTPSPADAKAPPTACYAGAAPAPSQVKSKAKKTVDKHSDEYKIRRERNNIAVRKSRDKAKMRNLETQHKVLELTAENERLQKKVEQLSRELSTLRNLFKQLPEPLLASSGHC
# Procedure, shortened: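 Following a 24 h incubation with test chemical, transfected HepG2 cells yielded RNA whose reporter transcripts were quantified by RT-PCR and fluorescent capillary electrophoresis, with DMSO serving as baseline for bidirectional fitting.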
# [10] = ATG_CMV_CIS: Attagene CIS-FACTORIAL HepG2 Assay for human CMV (Internal Marker) (AID 2282928); settings: HepG2 CMV promoter reporter, transcription factor profiling; actives raise or lower the signal;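 further: endpoint acts as a background internal control marker rather than a target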
# Procedure, shortened: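 HepG2 cells transiently transfected with multiple cis-regulated reporter units; 24 h compound exposure. Reporter mRNA quantified by RT-PCR, 6-FAM primer-extension labeling, HpaI digestion and capillary electrophoresis; bidirectional fitting against DMSO baseline.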
# [11] = ATG_DR4_LXR_CIS: Attagene CIS-FACTORIAL HepG2 Assay for human Liver X Receptor (LXR), DR4 submotif (AID 2282929); settings: HepG2 Attagene DR4 cis-reporter, mRNA transcription; actives raise or lower the signal
# Procedure, shortened: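 DR4 cis-reporter in HepG2, 24 h exposure. Detection: RT-PCR, 6-FAM labelling, CE fragment analysis. Endpoint fitted bidirectionally, DMSO = baseline.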
# [12] = target: Aryl hydrocarbon receptor (Homo sapiens) (UniProt P35869); assay: ATG_Ahr_CIS: Attagene CIS-FACTORIAL HepG2 Assay for human Aryl Hydrocarbon Receptor (Ahr) (AID 2282930); settings: HepG2 AhR cis-factorial reporter transcription; actives raise or lower the signal
# Chain of Aryl hydrocarbon receptor (Homo sapiens) (P35869 whole entry, looked up): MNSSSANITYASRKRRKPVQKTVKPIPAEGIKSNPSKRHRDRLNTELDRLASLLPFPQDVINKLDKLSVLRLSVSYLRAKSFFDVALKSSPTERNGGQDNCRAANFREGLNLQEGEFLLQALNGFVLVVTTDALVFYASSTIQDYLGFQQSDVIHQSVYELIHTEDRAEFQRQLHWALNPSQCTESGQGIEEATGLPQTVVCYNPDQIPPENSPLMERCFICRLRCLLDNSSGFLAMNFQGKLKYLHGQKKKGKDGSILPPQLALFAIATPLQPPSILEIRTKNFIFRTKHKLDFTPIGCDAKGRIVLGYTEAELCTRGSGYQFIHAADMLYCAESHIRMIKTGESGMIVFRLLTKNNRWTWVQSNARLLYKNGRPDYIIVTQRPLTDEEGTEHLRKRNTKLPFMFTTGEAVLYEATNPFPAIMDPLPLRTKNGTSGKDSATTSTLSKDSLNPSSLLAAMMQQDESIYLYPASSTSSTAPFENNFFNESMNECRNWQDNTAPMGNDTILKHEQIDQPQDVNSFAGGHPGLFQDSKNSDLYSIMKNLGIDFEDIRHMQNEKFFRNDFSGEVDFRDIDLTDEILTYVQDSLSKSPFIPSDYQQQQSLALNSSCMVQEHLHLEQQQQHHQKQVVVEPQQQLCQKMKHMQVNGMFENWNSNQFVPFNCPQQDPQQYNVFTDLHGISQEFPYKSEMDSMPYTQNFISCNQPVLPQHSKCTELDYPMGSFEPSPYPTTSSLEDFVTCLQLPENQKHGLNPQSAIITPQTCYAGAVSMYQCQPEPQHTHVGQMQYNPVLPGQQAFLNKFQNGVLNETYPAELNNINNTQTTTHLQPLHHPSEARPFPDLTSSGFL
# Procedure, shortened: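 Values derive from bidirectional fitting against DMSO negative control. Underlying signal: cis-element reporter mRNA in transiently transfected HepG2, harvested 24 h post-dose and measured by RT-PCR plus capillary electrophoresis.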
# [13] = ATG_AP_1_CIS: Attagene CIS-FACTORIAL HepG2 Assay for human Activator Protein 1 (AP-1) (AID 2282931); settings: HepG2 Attagene cis-factorial AP-1 reporter mRNA; actives raise or lower the signal
# Procedure, shortened: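 Cis-regulated reporter units transiently expressed in HepG2 report endogenous transcription-factor activity. Signal: reporter mRNA at 24 h, via RT-PCR and fluorescent capillary electrophoresis. Endpoint derived by bidirectional fitting, DMSO as negative control.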
# [14] = ATG_AP_2_CIS: Attagene CIS-FACTORIAL HepG2 Assay for human Activator Protein 2 (AP-2) (AID 2282932); settings: HepG2 AP-2 cis-reporter, Attagene transcription factor profiling; actives raise or lower the signal
# Procedure, shortened: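 HepG2 cells were transiently transfected with multiple cis-promoter reporter transcription units and dosed for 24 h. Reporter mRNA was measured by RT-PCR with capillary electrophoresis fluorescence; bidirectional fits relative to DMSO baseline.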
# [15] = ATG_BRE_CIS: Attagene CIS-FACTORIAL HepG2 Assay for human Bone Morphogenetic Protein (BMP) Response Element (BRE) (AID 2282933); settings: HepG2 BMP response element reporter, Attagene transcription factor profiling; actives raise or lower the signal
# Procedure, shortened: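 Multiplexed cis-reporter assay, HepG2, 24 h exposure. mRNA from reporter units quantified via RT-PCR/CE; DMSO baseline; bidirectional curve fit.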
# [16] = target: Retinoic acid receptor alpha (Homo sapiens) (UniProt P10276); assay: ATG_DR5_RAR_CIS: Attagene CIS-FACTORIAL HepG2 Assay for human Retinoic Acid Receptor Alpha (RARE), DR5 submotif (AID 2282934); settings: HepG2 Attagene cis-factorial RARE DR5 reporter, mRNA; actives raise or lower the signal;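 on AC50: reporter responds to endogenous RAR alpha beta and gamma in HepG2 not RARA alone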
# Chain of Retinoic acid receptor alpha (Homo sapiens) (P10276 whole entry, looked up): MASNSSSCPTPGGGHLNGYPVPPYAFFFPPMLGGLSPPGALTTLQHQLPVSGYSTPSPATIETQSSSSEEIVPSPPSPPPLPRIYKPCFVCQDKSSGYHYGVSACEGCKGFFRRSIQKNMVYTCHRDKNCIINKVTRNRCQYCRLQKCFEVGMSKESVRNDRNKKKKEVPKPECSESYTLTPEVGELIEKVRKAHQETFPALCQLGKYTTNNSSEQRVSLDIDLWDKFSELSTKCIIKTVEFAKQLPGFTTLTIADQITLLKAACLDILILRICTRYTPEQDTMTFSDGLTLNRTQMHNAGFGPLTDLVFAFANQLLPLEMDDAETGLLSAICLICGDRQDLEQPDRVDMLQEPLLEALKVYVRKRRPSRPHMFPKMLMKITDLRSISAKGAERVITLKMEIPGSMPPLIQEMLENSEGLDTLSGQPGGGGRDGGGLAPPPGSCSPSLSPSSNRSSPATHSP
# Procedure, shortened: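 Endpoint fitted in both directions relative to DMSO as negative control. It reflects DR5 cis-element reporter mRNA induction in transiently transfected HepG2 cells, measured 24 h after dosing through RT-PCR and fluorescent capillary electrophoresis.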
# [17] = target: Transcription factor E2F1 (Homo sapiens) (UniProt Q01094); assay: ATG_E2F_CIS: Attagene CIS-FACTORIAL HepG2 Assay for human E2F Transcription Factor 1 (AID 2282935); settings: HepG2 Attagene cis-reporter, E2F reporter RNA transcripts; actives raise or lower the signal
# Chain of Transcription factor E2F1 (Homo sapiens) (Q01094 whole entry, looked up): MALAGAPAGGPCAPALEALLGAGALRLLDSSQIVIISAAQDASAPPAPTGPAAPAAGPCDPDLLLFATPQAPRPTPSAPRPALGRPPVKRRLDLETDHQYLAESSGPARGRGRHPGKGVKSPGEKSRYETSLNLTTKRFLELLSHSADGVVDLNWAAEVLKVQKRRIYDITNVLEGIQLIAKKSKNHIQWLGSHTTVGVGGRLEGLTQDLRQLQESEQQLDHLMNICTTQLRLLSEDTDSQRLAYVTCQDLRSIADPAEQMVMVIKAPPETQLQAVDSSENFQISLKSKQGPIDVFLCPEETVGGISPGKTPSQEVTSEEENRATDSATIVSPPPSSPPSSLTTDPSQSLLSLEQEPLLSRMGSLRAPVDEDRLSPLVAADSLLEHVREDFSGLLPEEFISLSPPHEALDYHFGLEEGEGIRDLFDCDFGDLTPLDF
# Procedure, shortened: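 HepG2 cells transiently transfected with multiplexed cis-element reporter units, dosed for 24 h. Reporter mRNA measured by RT-PCR, 6-FAM primer-extension labeling, HpaI digestion and capillary electrophoresis; bidirectional fit versus DMSO baseline.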
# [18] = APR_HepG2_MitoMembPot_72hr: Apredica 72-hour HepG2 Assay for Mitochondrial Membrane Potential (AID 2282917); settings: imaging, actives raise or lower the signal
# Procedure, shortened: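 HepG2 cells exposed 72 h to compounds at 0.39–200 uM (0.5% v/v DMSO, duplicates); MitoTracker Red CMXRos 250 nM loaded 30 min before 3.7% formaldehyde fixation, imaged by HCS fluorescence. Bidirectional fit versus DMSO.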
# [19] = APR_HepG2_p53Act_72hr: Apredica 72-hour HepG2 Assay for p53 Activation (AID 2282923); settings: high-content imaging, actives raise or lower the signal;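 further: average cellular p53 protein immunofluorescence intensity in HepG2 cells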
# Procedure, shortened: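 HepG2 monolayers receive test compounds in duplicate at ten concentrations (0.39 through 200 uM) for 72 hr. They are then formaldehyde-fixed, antibody-labelled for p53, Hoechst-stained and imaged, with activity fitted bidirectionally versus DMSO.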
smiles,measurement,setting,value
CCCCCc1ccc(N)cc1,outcome,[1],inactive
same,outcome,[2],inactive
same,outcome,[3],inactive
same,outcome,[4],inactive
same,outcome,[5],inactive
same,outcome,[6],inactive
same,outcome,[7],inactive
same,outcome,[8],inactive
same,outcome,[9],inactive
same,outcome,[10],inactive
same,outcome,[11],inactive
same,AC50,[12],65.5 µM (active)
same,outcome,[12],inactive
same,AC50,[13],25.9 µM (active)
same,outcome,[13],inactive
same,outcome,[14],inactive
same,outcome,[15],inactive
same,outcome,[16],inactive
same,outcome,[17],inactive
O=C1c2ccccc2C(=O)N1CCc1noc(-c2ccc(CN3CCCCCC3)s2)n1,outcome,[18],inactive
same,outcome,[1],inactive
same,outcome,[2],inactive
same,outcome,[3],inactive
same,outcome,[4],inactive
same,outcome,[5],inactive
same,outcome,[6],inactive
same,outcome,[7],inactive
same,outcome,[8],inactive
same,outcome,[9],inactive
same,outcome,[10],inactive
same,outcome,[12],inactive
same,AC50,[13],24.7 µM (active)
same,outcome,[14],inactive
same,AC50,[15],56.6 µM (active)
same,outcome,[16],inactive
same,outcome,[17],inactive
CCO[Si](CCCNC(N)=O)(OCC)OCC,outcome,[18],inactive
same,outcome,[1],inactive
same,outcome,[2],inactive
same,outcome,[3],inactive
same,outcome,[4],inactive
same,outcome,[5],inactive
same,outcome,[6],inactive
same,outcome,[7],inactive
same,outcome,[8],inactive
same,outcome,[9],inactive
same,outcome,[10],inactive
same,outcome,[12],inactive
same,outcome,[13],inactive
same,outcome,[14],inactive
same,outcome,[15],inactive
same,outcome,[16],inactive
same,outcome,[17],inactive
CCN(Cc1cccnc1)C(=O)c1cccc(Cl)c1[C@]1(C)C(=O)N(Cc2ccc(OC)cc2OC)c2ccc(Cl)cc21,outcome,[18],inactive
same,AC50,[1],21.8 µM (active)
same,outcome,[2],inactive
same,outcome,[3],inactive
same,outcome,[4],inactive
same,outcome,[5],inactive
same,outcome,[6],inactive
same,outcome,[7],inactive
same,AC50,[8],10.8 µM (active)
same,outcome,[9],inactive
same,AC50,[10],8.21 µM (active)
same,AC50,[12],1.75 µM (active)
same,AC50,[13],10.3 µM (active)
same,outcome,[14],inactive
same,outcome,[15],inactive
same,AC50,[16],0.293 µM (active)
same,AC50,[17],7.42 µM (active)
CC(C)(C)c1cc(/C=C2\SC(N)=NC2=O)cc(C(C)(C)C)c1O,AC50,[1],40.3 µM (active)
same,AC50,[2],27.4 µM (active)
same,AC50,[3],55.2 µM (active)
same,AC50,[4],60.5 µM (active)
same,AC50,[5],60 µM (active)
same,AC50,[19],35.2 µM (active)
same,AC50,[6],86.1 µM (active)
same,outcome,[7],inactive
same,AC50,[8],18.9 µM (active)
same,outcome,[9],inactive
same,AC50,[10],4.67 µM (active)
same,AC50,[11],6.65 µM (active)
same,outcome,[12],inactive
same,AC50,[13],20.2 µM (active)
same,outcome,[14],inactive
same,outcome,[15],inactive
same,outcome,[16],inactive
same,outcome,[17],inactive
CN(C)c1ccc(C(=C2C=CC(=[N+](C)C)C=C2)c2ccc(N(C)C)cc2)cc1,AC50,[1],4.11 µM (active)
same,AC50,[2],12.4 µM (active)
same,AC50,[3],4.3 µM (active)
same,AC50,[4],40 µM (active)
same,AC50,[5],6.59 µM (active)
same,AC50,[6],0.0403 µM (active)
same,outcome,[7],inactive
same,outcome,[8],inactive
same,AC50,[9],4.56 µM (active)
same,outcome,[10],inactive
same,AC50,[11],2.86 µM (active)
same,outcome,[12],inactive
same,AC50,[13],2.23 µM (active)
same,outcome,[14],inactive
same,outcome,[15],inactive
same,AC50,[16],2.58 µM (active)
same,outcome,[17],inactive
O=c1c(-c2ccc(O)cc2)coc2cc(O)cc(O)c12,outcome,[1],inactive
same,outcome,[2],inactive
same,outcome,[3],inactive
same,outcome,[4],inactive
same,outcome,[5],inactive
same,AC50,[19],72.9 µM (active)
same,outcome,[6],inactive
same,outcome,[7],inactive
same,AC50,[8],27.5 µM (active) and 50.6 µM (active)
same,outcome,[8],inactive
same,AC50,[9],36.5 µM (active) [middle of 4 runs]
same,AC50,[10],19.1 µM (active) [middle of 4 runs]
same,AC50,[12],34.3 µM (active)
same,outcome,[12],inactive
same,outcome,[13],inactive
same,AC50,[14],29.8 µM (active) and 52.6 µM (active)
same,outcome,[14],inactive
same,outcome,[15],inactive
same,AC50,[16],62.3 µM (active)
same,outcome,[16],inactive
same,outcome,[17],inactive

# — PubChem BioAssay (EPA / NIEHS)
